The supplement of paper PMC11732987, “Enantioselective OTUD7B fragment discovery through chemoproteomics screening and high-throughput optimisation” (Communications Chemistry, 2025)

Tests used:
Assay in all cases: log2 ratio of Biotin-Ahx-Ub-VS probe labelling (fragment/DMSO); higher = less target engagement (more negative = stronger competition), active = hit call of the paper (q ≤ 0.05, log2 ratio ≤ -1)
Details in all cases: compound concentration: 200 uM; treatment time: 3 h
[1] = biological target: T1, USP19 (UniProt O94966)
T1 sequence (whole entry): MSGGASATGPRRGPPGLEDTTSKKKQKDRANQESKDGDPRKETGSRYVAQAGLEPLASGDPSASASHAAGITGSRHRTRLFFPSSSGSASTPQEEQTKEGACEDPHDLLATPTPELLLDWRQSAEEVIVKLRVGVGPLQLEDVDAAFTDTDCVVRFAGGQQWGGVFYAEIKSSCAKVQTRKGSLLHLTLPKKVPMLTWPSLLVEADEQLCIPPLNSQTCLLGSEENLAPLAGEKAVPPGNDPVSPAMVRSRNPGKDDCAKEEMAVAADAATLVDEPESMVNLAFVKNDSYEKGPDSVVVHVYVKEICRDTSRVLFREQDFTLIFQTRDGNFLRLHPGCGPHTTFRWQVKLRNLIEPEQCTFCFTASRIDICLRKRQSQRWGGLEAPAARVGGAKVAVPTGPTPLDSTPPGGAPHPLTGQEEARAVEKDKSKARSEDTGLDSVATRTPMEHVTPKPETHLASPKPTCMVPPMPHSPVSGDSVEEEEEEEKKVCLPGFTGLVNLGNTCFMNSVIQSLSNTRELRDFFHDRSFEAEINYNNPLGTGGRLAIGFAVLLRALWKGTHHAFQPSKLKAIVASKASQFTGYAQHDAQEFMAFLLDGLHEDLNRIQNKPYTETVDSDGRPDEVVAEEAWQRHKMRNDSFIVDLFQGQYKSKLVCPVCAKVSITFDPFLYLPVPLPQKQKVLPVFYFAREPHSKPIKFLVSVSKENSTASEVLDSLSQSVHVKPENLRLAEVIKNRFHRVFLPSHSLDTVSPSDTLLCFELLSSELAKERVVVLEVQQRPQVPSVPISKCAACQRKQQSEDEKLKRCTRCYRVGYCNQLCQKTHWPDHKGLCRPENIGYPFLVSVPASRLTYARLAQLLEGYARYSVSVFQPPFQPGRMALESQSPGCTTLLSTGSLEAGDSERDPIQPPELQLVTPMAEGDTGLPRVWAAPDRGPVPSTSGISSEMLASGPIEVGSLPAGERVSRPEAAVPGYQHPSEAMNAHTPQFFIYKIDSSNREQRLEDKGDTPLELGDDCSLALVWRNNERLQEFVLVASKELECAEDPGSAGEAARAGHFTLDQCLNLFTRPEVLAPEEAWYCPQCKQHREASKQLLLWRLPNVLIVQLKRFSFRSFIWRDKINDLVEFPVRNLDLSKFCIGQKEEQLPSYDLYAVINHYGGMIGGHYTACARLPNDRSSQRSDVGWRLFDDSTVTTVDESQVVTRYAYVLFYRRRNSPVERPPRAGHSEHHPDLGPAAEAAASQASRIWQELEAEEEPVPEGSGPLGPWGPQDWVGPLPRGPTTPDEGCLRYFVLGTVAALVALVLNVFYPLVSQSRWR
In short: (§1)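 Each value is an average log2 ratio of fragment to vehicle, tested by unpaired t-test. The underlying Spectronaut label-free quantities were global-median-normalised, and only proteins with ≥2 unique peptides were included. Triplicate HEK293T lysate samples (495 µg) were exposed to fragment at 200 µM or vehicle for 3 h, then to Biotin-Ahx-Ub-VS at 0.5 µM final for 1 h, before NeutrAvidin enrichment of labelled DUBs, LysC and trypsin digestion, and diaPASEF LC-MS/MS.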

[2] = biological target: T2, USP22 (UniProt Q9UPT9)
T2 sequence (whole entry): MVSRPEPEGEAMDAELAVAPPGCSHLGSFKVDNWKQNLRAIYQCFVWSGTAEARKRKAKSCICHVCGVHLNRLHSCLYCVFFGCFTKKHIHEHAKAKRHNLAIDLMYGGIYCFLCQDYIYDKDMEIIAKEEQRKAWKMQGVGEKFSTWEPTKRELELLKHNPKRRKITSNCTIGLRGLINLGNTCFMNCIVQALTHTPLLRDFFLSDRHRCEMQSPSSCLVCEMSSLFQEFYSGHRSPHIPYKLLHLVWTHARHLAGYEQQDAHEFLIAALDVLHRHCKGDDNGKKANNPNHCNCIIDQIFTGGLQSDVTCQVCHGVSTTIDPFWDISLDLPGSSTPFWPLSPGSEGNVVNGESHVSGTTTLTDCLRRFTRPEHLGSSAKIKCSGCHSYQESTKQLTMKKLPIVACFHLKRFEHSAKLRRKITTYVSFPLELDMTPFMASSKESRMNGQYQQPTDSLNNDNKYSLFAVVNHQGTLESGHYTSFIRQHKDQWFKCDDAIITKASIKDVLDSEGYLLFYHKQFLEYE
In short: as §1

[3] = biological target: USP24 (UniProt Q9UPU5)
Chain of USP24 (Q9UPU5 whole entry): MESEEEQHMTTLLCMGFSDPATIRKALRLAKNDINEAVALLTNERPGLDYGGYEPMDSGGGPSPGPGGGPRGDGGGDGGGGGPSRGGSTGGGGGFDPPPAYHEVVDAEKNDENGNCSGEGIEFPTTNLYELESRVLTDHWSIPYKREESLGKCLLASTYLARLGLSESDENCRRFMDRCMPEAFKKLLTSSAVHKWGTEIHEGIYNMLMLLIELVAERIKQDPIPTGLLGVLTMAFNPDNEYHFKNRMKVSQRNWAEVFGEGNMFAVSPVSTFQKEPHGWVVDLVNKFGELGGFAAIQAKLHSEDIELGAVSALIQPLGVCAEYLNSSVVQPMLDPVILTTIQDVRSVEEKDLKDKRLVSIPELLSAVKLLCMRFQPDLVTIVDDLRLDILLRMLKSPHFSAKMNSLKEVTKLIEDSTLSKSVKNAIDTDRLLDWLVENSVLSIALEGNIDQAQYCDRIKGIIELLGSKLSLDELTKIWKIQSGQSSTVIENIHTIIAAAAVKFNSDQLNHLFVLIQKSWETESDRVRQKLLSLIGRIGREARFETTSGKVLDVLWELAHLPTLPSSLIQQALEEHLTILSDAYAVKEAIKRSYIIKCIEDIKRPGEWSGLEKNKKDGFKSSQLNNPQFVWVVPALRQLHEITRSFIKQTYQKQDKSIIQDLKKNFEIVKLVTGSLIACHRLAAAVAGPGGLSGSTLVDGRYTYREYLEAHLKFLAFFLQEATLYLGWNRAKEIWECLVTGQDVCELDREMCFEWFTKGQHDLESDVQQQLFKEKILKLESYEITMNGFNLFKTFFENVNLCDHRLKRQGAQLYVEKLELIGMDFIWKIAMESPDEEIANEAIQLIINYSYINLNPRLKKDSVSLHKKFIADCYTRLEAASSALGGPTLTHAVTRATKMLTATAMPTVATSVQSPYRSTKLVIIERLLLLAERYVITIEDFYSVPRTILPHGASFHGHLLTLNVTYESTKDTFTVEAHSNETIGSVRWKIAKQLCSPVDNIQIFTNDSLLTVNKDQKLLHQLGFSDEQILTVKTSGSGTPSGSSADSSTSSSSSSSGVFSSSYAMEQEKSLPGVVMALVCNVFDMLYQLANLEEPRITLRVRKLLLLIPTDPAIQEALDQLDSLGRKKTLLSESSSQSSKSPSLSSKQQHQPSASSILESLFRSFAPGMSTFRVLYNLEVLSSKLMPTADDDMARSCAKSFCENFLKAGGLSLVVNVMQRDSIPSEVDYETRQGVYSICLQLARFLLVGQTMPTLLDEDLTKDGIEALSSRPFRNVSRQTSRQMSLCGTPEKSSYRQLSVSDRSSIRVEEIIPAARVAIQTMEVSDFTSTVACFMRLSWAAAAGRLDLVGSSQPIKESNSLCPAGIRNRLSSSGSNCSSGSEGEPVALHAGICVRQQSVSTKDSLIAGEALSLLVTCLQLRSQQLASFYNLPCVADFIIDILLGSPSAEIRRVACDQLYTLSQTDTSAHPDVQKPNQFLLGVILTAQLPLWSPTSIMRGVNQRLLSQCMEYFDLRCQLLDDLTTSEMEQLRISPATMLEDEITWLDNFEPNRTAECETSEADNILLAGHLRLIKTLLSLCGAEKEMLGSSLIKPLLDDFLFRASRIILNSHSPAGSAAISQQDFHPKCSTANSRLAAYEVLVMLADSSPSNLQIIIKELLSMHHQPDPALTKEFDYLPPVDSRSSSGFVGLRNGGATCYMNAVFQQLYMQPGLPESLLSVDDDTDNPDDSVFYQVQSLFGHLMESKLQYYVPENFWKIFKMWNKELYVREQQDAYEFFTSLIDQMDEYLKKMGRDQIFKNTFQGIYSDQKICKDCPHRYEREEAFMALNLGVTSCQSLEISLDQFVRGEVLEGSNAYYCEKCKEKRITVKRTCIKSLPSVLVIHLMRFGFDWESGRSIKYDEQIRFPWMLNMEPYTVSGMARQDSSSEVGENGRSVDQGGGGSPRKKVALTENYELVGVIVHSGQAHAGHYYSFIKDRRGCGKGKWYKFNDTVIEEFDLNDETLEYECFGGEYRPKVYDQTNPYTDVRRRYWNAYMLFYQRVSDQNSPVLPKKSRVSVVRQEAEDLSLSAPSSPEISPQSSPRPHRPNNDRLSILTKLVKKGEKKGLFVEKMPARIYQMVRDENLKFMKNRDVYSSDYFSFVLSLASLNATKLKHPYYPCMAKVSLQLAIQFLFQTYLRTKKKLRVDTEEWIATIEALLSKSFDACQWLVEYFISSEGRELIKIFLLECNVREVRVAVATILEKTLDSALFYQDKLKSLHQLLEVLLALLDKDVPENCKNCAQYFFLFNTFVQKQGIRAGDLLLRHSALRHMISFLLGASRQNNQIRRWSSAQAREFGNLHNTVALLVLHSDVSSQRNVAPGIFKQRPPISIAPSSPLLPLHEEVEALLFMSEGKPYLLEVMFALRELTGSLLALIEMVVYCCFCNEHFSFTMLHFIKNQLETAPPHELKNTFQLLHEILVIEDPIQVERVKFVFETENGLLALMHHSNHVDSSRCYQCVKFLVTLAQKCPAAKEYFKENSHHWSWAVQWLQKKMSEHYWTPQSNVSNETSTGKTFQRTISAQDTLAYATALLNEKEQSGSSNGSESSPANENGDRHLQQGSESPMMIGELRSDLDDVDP
In short: as §1

[4] = biological target: T3, USP25 (UniProt Q9UHP3)
T3 sequence (whole entry): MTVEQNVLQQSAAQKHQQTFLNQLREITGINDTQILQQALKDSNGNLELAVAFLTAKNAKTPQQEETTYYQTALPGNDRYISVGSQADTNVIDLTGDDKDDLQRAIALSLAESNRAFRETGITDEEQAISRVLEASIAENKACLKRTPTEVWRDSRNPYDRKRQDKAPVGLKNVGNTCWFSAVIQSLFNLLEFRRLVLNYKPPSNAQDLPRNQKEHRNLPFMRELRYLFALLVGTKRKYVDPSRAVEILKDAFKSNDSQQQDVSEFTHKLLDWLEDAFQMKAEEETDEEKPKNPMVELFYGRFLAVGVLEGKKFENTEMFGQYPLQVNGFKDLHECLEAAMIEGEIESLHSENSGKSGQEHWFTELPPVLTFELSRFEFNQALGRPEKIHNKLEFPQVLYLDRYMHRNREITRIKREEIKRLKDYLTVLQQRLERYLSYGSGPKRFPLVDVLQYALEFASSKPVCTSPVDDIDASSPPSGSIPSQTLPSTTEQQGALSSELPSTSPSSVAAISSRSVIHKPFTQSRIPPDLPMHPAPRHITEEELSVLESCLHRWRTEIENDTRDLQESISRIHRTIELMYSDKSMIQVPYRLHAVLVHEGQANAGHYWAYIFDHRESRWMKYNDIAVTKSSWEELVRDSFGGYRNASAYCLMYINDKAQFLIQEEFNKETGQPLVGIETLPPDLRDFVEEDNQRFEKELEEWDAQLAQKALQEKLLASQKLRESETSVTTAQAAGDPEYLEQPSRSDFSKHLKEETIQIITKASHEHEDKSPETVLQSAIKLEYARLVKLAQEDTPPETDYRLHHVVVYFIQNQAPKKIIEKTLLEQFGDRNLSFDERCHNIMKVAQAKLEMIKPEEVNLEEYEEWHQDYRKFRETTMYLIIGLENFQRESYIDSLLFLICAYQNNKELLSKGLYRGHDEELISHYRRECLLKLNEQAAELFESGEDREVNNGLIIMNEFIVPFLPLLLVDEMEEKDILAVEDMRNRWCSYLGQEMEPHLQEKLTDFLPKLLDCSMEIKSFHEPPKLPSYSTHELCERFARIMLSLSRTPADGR
In short: as §1

[5] = biological target: T4, USP28 (UniProt Q96RU2)
T4 sequence (whole entry): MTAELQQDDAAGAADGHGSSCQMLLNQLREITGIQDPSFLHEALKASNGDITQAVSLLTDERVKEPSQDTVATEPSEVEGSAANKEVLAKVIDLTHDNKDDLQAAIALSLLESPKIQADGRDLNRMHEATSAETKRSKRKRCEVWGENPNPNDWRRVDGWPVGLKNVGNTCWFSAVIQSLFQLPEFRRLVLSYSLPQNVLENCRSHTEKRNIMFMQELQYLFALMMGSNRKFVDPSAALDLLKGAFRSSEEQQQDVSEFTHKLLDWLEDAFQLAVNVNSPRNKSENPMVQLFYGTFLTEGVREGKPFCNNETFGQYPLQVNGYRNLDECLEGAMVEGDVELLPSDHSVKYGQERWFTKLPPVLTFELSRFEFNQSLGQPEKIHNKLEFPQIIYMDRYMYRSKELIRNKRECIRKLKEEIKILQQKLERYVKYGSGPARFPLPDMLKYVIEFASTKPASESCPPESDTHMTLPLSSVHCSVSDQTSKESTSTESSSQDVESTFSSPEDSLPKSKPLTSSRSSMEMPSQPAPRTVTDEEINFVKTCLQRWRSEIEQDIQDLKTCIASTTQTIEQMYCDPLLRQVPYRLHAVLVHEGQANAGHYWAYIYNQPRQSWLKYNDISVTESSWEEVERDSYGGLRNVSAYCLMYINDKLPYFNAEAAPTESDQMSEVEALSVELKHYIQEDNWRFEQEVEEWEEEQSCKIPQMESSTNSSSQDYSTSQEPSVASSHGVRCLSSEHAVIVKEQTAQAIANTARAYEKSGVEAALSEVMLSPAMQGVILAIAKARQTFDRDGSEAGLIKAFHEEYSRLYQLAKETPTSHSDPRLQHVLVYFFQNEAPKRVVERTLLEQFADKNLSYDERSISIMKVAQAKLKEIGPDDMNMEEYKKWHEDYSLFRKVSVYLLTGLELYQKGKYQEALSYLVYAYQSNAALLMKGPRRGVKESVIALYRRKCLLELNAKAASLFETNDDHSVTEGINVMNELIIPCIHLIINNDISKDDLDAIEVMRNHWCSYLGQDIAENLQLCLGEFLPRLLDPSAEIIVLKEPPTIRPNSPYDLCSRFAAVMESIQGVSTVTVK
In short: as §1

Measured: log2 ratio of Biotin-Ahx-Ub-VS probe labelling

Cc1ccc(C)c(Oc2ccc(CNC(=O)CCl)cn2)c1.Cl
inactive: [1] -0.382 | [2] -0.856 | [3] -0.83 | [4] -0.627 | [5] -0.765
